Measured values published in PubChem BioAssay (NCI).
About 79,000 compounds went through this panel and 15% of them were active in at least one assay; those are over-represented in the sample as a whole. Active and inactive are the calls of the source. No stated cut-off is given here; in the data, active means growth inhibition above about 70%; inactive means the rest.

Tests used:
[1] = NCI Yeast Anticancer Drug Screen. Data for the rad52 strain (AID 147);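 further: 0% = growth of vehicle-treated control cultures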; conditions: S. cerevisiae rad52 mutant growth inhibition, stronger effect = higher value
How it was run: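 DNA repair-defective yeast; compound exposure; growth scored against vehicle controls.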

[2] = NCI Yeast Anticancer Drug Screen. Data for the wt1 strain (AID 149);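 further: 0% = growth of vehicle-treated wt1 cultures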; conditions: S. cerevisiae wt1 strain (SPY 50644) growth inhibition, stronger effect = higher value
How it was run: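 Using yeast strain wt1, compound-induced growth inhibition was determined against vehicle-treated cultures.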

[3] = NCI Yeast Anticancer Drug Screen. Data for the rad50EPP+ strain (AID 151);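 further: 0% = growth of vehicle-treated control cultures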; conditions: S. cerevisiae rad50 mutant strain, stronger effect = higher value
How it was run: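 rad50EPP+ yeast treated with test compounds. Readout: growth vs vehicle control.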

[4] = NCI Yeast Anticancer Drug Screen. Data for the mgt1 strain (AID 153); conditions: S. cerevisiae mgt1 mutant growth inhibition, stronger effect = higher value
How it was run: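 Growth inhibition relative to vehicle controls was scored for the mgt1 yeast strain after compound exposure.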

[5] = NCI Yeast Anticancer Drug Screen. Data for the rad50 strain (AID 155);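 further: 0% = growth of vehicle-only cultures of the same strain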; conditions: S. cerevisiae rad50 strain growth inhibition, stronger effect = higher value
How it was run: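 Relative growth inhibition (compound vs vehicle) was measured in yeast with a defined repair-gene alteration.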

[6] = NCI Yeast Anticancer Drug Screen. Data for the mec2-1 strain (AID 157); conditions: S. cerevisiae mec2-1 strain, stronger effect = higher value
How it was run: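 Growth inhibition is read against vehicle-treated controls after compound exposure of the mec2-1 yeast strain, which is defective in DNA damage repair or cell cycle control.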

[7] = NCI Yeast Anticancer Drug Screen. Data for the rad14 strain (AID 159);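 further: 0% = growth of vehicle-treated control cultures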; conditions: S. cerevisiae rad14 strain growth inhibition, stronger effect = higher value
How it was run: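 Screen for anticancer potential: a yeast strain altered in DNA damage repair is grown with compound, and reduced growth is quantified against vehicle controls.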

[8] = NCI Yeast Anticancer Drug Screen. Data for the sgs1 mgt1 strain (AID 161);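 further: 0% = growth of cultures given vehicle only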; conditions: S. cerevisiae sgs1 mgt1 strain, stronger effect = higher value
How it was run: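 Yeast cells carrying a defined DNA-repair defect were exposed to test compounds. Growth inhibition was measured relative to vehicle-treated controls.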

[9] = NCI Yeast Anticancer Drug Screen. Data for the CLN2oe strain (AID 163);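 further: 0% = growth of vehicle-only control cultures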; conditions: S. cerevisiae CLN2oe strain, stronger effect = higher value
How it was run: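 Compound-treated yeast; growth vs vehicle ctrl = % inhibition. Genetically altered strain (cell-cycle control).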

[10] = NCI Yeast Anticancer Drug Screen. Data for the cln2 rad14 strain (AID 165);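 further: 0% = growth equal to vehicle treated cultures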; conditions: S. cerevisiae cln2 rad14 strain, stronger effect = higher value
How it was run: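 Growth inhibition, relative to vehicle-treated controls, is the read-out. The test organism is a yeast strain with defined genetic alterations, cln2 rad14.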

[11] = NCI Yeast Anticancer Drug Screen. Data for the bub3 strain (AID 167); conditions: S. cerevisiae bub3 mutant strain, stronger effect = higher value
How it was run: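 Screening used yeast with an engineered genetic alteration affecting cell cycle control. Compound-exposed cultures were compared with vehicle cultures, and reduced growth was taken as inhibition.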

[12] = NCI Yeast Anticancer Drug Screen. Data for the wt2 strain (AID 169);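 further: 0% = growth of vehicle-treated yeast cultures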; conditions: S. cerevisiae wt2 strain growth inhibition, stronger effect = higher value
How it was run: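 Compound exposure of yeast; growth compared with vehicle controls; inhibition reported.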

[13] = NCI Yeast Anticancer Drug Screen. Data for the mlh1 strain (AID 171);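 further: 0% = growth of vehicle-treated control cultures of the same strain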; conditions: S. cerevisiae mlh1 strain growth inhibition, stronger effect = higher value
How it was run: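 Compounds are applied to a genetically altered yeast strain, and its growth is compared with that of vehicle-treated cultures to give percent inhibition.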

[14] = NCI Yeast Anticancer Drug Screen. Data for the sgs1 strain (AID 173);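 further: 0% = growth of vehicle-only control cultures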; conditions: S. cerevisiae sgs1 mutant, stronger effect = higher value
How it was run: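 Compounds applied to genetically altered yeast; growth compared with vehicle-treated cultures to give % inhibition.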

[15] = NCI Yeast Anticancer Drug Screen. Data for the mlh1 rad18 strain (AID 175); conditions: S. cerevisiae mlh1 rad18 strain growth inhibition, stronger effect = higher value
How it was run: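 Cells of a genetically altered yeast strain, deficient in DNA damage repair, were treated with compound. Their growth was then compared with that of vehicle-treated cultures to give inhibition.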

[16] = NCI Yeast Anticancer Drug Screen. Data for the rad18 strain (AID 177); conditions: S. cerevisiae rad18 mutant growth inhibition, stronger effect = higher value
How it was run: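 Compounds are applied to a repair-deficient yeast strain, and growth is compared with that of vehicle-treated cultures to give percent inhibition.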

[17] = at 5.0 µM (retest, dose inferred, filed as 0.5)
[18] = at 50.0 µM (retest, dose inferred, filed as 5.0)

Measured: growth inhibition

CC(C)(CCCCC(C)(C)[N+](C)(C)C)[N+](C)(C)C
active: [5]; at 50.0 µM 85.2% | [6]; at 50.0 µM 88.5% | [8]; at 50.0 µM 89.1% | [10]; at 50.0 µM 87.2% | [11]; [18] 98% | [11]; at 50.0 µM 85.5% | [15]; at 50.0 µM 91.5%
inactive: [1]; at 1.2 µM -4% | [1]; at 3.7 µM -6% | [1]; at 11.0 µM -5% | [1]; at 33.0 µM -10% | [1]; at 100.0 µM -1% | [2]; at 1.2 µM -2% | [2]; at 3.7 µM 0% | [2]; at 11.0 µM -1% | [2]; at 33.0 µM -1% | [2]; at 100.0 µM 1% | [3]; at 1.2 µM -3% | [3]; at 3.7 µM -4% | [3]; at 11.0 µM 0% | [3]; at 33.0 µM -1% | [3]; at 100.0 µM -2% | [4]; at 1.2 µM -4% | [4]; at 3.7 µM -3% | [4]; at 11.0 µM -4% | [4]; at 33.0 µM -16% | [4]; at 100.0 µM -2% | [5]; at 1.2 µM -10% | [5]; at 3.7 µM -18% | [5]; [17] 4% | [5]; at 11.0 µM -25% | [5]; at 33.0 µM -4% | [5]; [18] 54% | [5]; at 100.0 µM -2% | [6]; at 1.2 µM 0% | [6]; at 3.7 µM 1% | [6]; [17] 21% | [6]; at 11.0 µM 0% | [6]; at 33.0 µM 1% | [6]; [18] 42% | [6]; at 100.0 µM -1% | [7]; at 1.2 µM -2% | [7]; at 3.7 µM -2% | [7]; at 11.0 µM -4% | [7]; at 33.0 µM -4% | [7]; at 100.0 µM -2% | [8]; [17] 0% | [8]; [18] 31% | [9]; at 1.2 µM -4% | [9]; at 3.7 µM -2% | [9]; at 11.0 µM 2% | [9]; at 33.0 µM -3% | [9]; at 100.0 µM -1% | [10]; [17] 44% | [10]; [18] 52% | [11]; at 1.2 µM -1% | [11]; at 3.7 µM 0% | [11]; [17] -1% | [11]; at 11.0 µM -1% | [11]; at 33.0 µM 0% | [11]; at 100.0 µM 0% | [12]; at 1.2 µM -2% | [12]; at 3.7 µM -2% | [12]; at 11.0 µM -5% | [12]; at 33.0 µM -5% | [12]; at 100.0 µM -1% | [13]; at 1.2 µM 1% | [13]; at 3.7 µM 1% | [13]; at 11.0 µM 0% | [13]; at 33.0 µM 0% | [13]; at 100.0 µM -1% | [14]; at 1.2 µM -1% | [14]; at 3.7 µM 1% | [14]; at 11.0 µM -2% | [14]; at 33.0 µM 0% | [14]; at 100.0 µM 0% | [15]; [17] 10% | [15]; [18] 35% | [16]; at 1.2 µM -4% | [16]; at 3.7 µM 0% | [16]; at 11.0 µM -2% | [16]; at 33.0 µM -3% | [16]; at 100.0 µM -3%

CCN(CC)CCNc1ccc2ncn3c4cc(OC)c(OC)c(=O)c4c(O)c1c23
inactive: [1]; at 1.2 µM 15% | [1]; at 3.7 µM 14% | [1]; at 11.0 µM 40% | [1]; at 33.0 µM 36% | [1]; at 100.0 µM 59% | [2]; at 1.2 µM -82% | [2]; at 3.7 µM 1% | [2]; at 11.0 µM 2% | [2]; at 33.0 µM 4% | [2]; at 100.0 µM 6% | [3]; at 1.2 µM 1% | [3]; at 3.7 µM 3% | [3]; at 11.0 µM 11% | [3]; at 33.0 µM 20% | [3]; at 100.0 µM 26% | [4]; at 1.2 µM 1% | [4]; at 3.7 µM 2% | [4]; at 11.0 µM 3% | [4]; at 33.0 µM 4% | [4]; at 100.0 µM 7% | [5]; at 1.2 µM 5% | [5]; at 3.7 µM 15% | [5]; [17] 2% | [5]; at 11.0 µM 30% | [5]; at 33.0 µM 46% | [5]; [18] -3% | [5]; at 50.0 µM 65.5% | [5]; at 100.0 µM 66% | [6]; at 1.2 µM -2% | [6]; at 3.7 µM -1% | [6]; [17] -3% | [6]; at 11.0 µM 0% | [6]; at 33.0 µM 8% | [6]; [18] -12% | [6]; at 50.0 µM 23.5% | [6]; at 100.0 µM 11% | [7]; at 1.2 µM -1% | [7]; at 3.7 µM 0% | [7]; at 11.0 µM 5% | [7]; at 33.0 µM 4% | [7]; at 100.0 µM 8% | [8]; [17] 10% | [8]; [18] 17% | [8]; at 50.0 µM 12.8% | [9]; at 1.2 µM -6% | [9]; at 3.7 µM -4% | [9]; at 11.0 µM 0% | [9]; at 33.0 µM -2% | [9]; at 100.0 µM 5% | [10]; [17] -5% | [10]; [18] 48% | [10]; at 50.0 µM 26.4% | [11]; at 1.2 µM -1% | [11]; at 3.7 µM -3% | [11]; [17] 11% | [11]; at 11.0 µM 0% | [11]; at 33.0 µM -2% | [11]; [18] 16% | [11]; at 50.0 µM 11.8% | [11]; at 100.0 µM 4% | [12]; at 1.2 µM -3% | [12]; at 3.7 µM 0% | [12]; at 11.0 µM 1% | [12]; at 33.0 µM 1% | [12]; at 100.0 µM 2% | [13]; at 1.2 µM -1% | [13]; at 3.7 µM 0% | [13]; at 11.0 µM 1% | [13]; at 33.0 µM 3% | [13]; at 100.0 µM 7% | [14]; at 1.2 µM 0% | [14]; at 3.7 µM 5% | [14]; at 11.0 µM 3% | [14]; at 33.0 µM 4% | [14]; at 100.0 µM 5% | [15]; [17] 38% | [15]; [18] -10% | [15]; at 50.0 µM 20.3%
